# In the supplement of paper PMC13380429:
# Columns and labels:
# [1] = system: Vero E6 infected with SARS-CoV-2; test: morphology score (similarity to uninfected cells); higher = more like uninfected cells; settings: 24 h
# [2] = system: Vero E6 infected with SARS-CoV-2; test: SARS-CoV-2 infection rate relative to infected DMSO; higher = more infection, active = 60 or less; settings: 24 h
SMILES,morphology score [1],SARS-CoV-2 infection rate [2]
COc1cccc2c1C(=O)c1c(O)c3c(c(O)c1C2=O)C[C@@](O)(C(C)=O)C[C@@H]3O[C@H]1C[C@H](N)[C@H](O)[C@H](C)O1 [daunorubicin] (10 µM),-0.0163,106% (inactive)
O[C@@H](Cc1ccncc1)C(Cl)(Cl)Cl (10 µM),0.21,83.5% (inactive)
COC(=O)Nc1nc2cc(SC(C)C)ccc2[nH]1 [methiazole] (0.833333 µM),-0.254,120% (inactive)
COc1cc(NC(C)CCCN)c2ncccc2c1 (stereo unspecified) [primaquine] (10 µM),0.491,76.5% (inactive)
O=c1c(O)c(-c2ccc(O)cc2)oc2cc(O)cc(O)c12 [kaempferol] (10 µM),0.215,108% (inactive)
CCN(CC)Cc1cc(Nc2ccnc3cc(Cl)ccc23)ccc1O [amodiaquine] (10 µM),0.839,17.5% (active)
C[C@H](NCc1ccc(OCc2cccc(F)c2)cc1)C(N)=O [safinamide] (10 µM),-0.052,115% (inactive)
CC1(COc2ccc3c(c2)ncn3-c2ccc3cccc(N4CCC(N)CC4)c3n2)COC1 [crenolanib] (0.833333 µM),-0.0592,99.5% (inactive)
Cc1cc(=O)n(-c2ccccc2)[nH]1 [N-demethylantipyrine] (10 µM),0.121,101% (inactive)
Nc1nccc(/C=C/c2ccccc2)n1 (10 µM),0.324,93% (inactive)
O=C(Nc1cnn2ccc(N3CCC[C@@H]3c3cc(F)ccc3F)nc12)N1CC[C@H](O)C1 [larotrectinib] (10 µM),-0.124,122% (inactive)
C[C@@H]([C@@H](O)c1ccc(O)cc1)N1CCC(O)(c2ccccc2)CC1 [traxoprodil] (10 µM),-0.037,108% (inactive)
Oc1c(I)cc(Cl)c2cccnc12 [clioquinol] (10 µM),0.127,90% (inactive)
COCCCOc1cc(C[C@@H](C[C@H](N)[C@@H](O)C[C@H](C(=O)NCC(C)(C)C(N)=O)C(C)C)C(C)C)ccc1OC [aliskiren-hemifumarate] (10 µM),-0.0367,110% (inactive)
Nc1ncnc2c1ncn2[C@@H]1O[C@@H]2COP(=O)(O)O[C@H]2[C@H]1O [cyclic-AMP] (10 µM),0.255,86.5% (inactive)
CN(CCOP(=O)(O)O)C(=N)N [creatinol-phosphate] (10 µM),0.077,95.5% (inactive)
CC(=C(CCOC(=O)C(C)C)SSC(CCOC(=O)C(C)C)=C(C)N(C=O)Cc1cnc(C)nc1N)N(C=O)Cc1cnc(C)nc1N (stereo in doubt) [sulbutiamine] (10 µM),0.0249,100% (inactive)
CNC(=O)c1cc(Oc2ccc(NC(=O)Nc3ccc(Cl)c(C(F)(F)F)c3)c(F)c2)ccn1 [regorafenib] (0.833333 µM),0.0372,110% (inactive)
C[C@H](c1ccc(F)cc1CCCC(=O)O)N(c1cc(F)ccc1F)S(=O)(=O)c1ccc(Cl)cc1 (10 µM),0.0279,112% (inactive)
OC[C@H]1OC(O)[C@H](O)[C@@H](O)[C@@H]1O (stereo partly specified) [dextrose] (10 µM),-0.00495,110% (inactive)
Nc1ccc(S(=O)(=O)Nc2cnc3ccccc3n2)cc1 [sulfaquinoxaline] (10 µM),0.114,104% (inactive)
Cn1cc(-c2cnc3ccc4ccc(CS(=O)(=O)NCc5ccccn5)cc4c(=O)c3c2)cn1 (10 µM),0.0342,106% (inactive)
CN(C)CCc1c[nH]c2ccc(CS(=O)(=O)N3CCCC3)cc12 [almotriptan] (10 µM),0.00995,110% (inactive)
CC(=O)OCC(=O)[C@@]1(O)CC[C@H]2[C@@H]3CCC4=CC(=O)C=C[C@]4(C)[C@@]3(F)[C@@H](O)C[C@@]21C [isoflupredone-acetate] (10 µM),0.155,98% (inactive)
Cc1cccc(C(=O)O)c1O [hydroxytoluic-acid] (10 µM),-0.137,106% (inactive)
Cn1c(C#N)ccc1-c1ccc2c(c1)C(C)(C)OC(=S)N2 [tanaproget] (10 µM),0.0429,102% (inactive)
CN(C)Cc1ccc(-c2nc3cccc4c3n2CCNC4=O)cc1 (10 µM),0.092,97.5% (inactive)
O=C(O)c1ccc(Nc2ncc3c(n2)-c2ccc(Cl)cc2C(c2c(F)cccc2F)=NC3)cc1 (10 µM),0.00168,109% (inactive)
